# Screening results as filed in PubChem BioAssay.
# mHTT CaM bind: disrupts binding of mutant huntingtin to calmodulin. AID 1671202. inhibition, % at 15 µM. AlphaScreen His-mHTT/GST-CaM binding, luminescence. hit rate 3.6% among 190,000
# Pf apPOL block: Pf-apPOL DNA polymerase inhibition | Recombinant Pf-apPOL, molecular beacon fluorescence, 1.5 h | inhibition, % at 10 µM | hit rate 0.25% among 210,000 | AID 1794808
# Numbers stand for hits; 0 = inactive; - = not tested or not shown; + = active, no number. Only some compounds are listed: those with a hit (about 3.6% of all), similar ones and a draw of the others. No stated cut-off is given here; in the data, active means inhibition above about 50%; inactive means the rest.
SMILES,mHTT CaM bind,Pf apPOL block
N#CC(=Cc1ccc(-c2cc(C(F)(F)F)cc(C(F)(F)F)c2)o1)c1nc2ccccc2[nH]1,-,0
C(=C1c2ccccc2-c2ccccc21)c1ccccn1,0,0
COc1cc(Sc2ccccc2[N+](=O)[O-])ccc1N,55,0
N#C/C(=C\c1cc([N+](=O)[O-])ccc1Cl)C(=O)NCCc1c[nH]c2ccccc12,96.0,0
COc1ccccc1-c1noc(C2CCCN2C(=O)c2ccco2)n1 (stereo not drawn),0,0
CCOc1ccc(NC2=CC(=NS(=O)(=O)c3ccc(F)cc3)c3ccccc3C2=O)cc1,67.0,0
CC(=O)Nc1ccc(N=Cc2ccccc2O)cc1,0,0
Cc1c(-c2nc3s/c(=C\c4ccccc4[N+](=O)[O-])c(=O)n3n2)oc2ccccc12,0,0
COc1ccc(NC(c2ccccc2)c2ccncc2)cc1 (stereo not drawn),0,0
O=C1Cc2ccccc2C(c2ccccc2Cl)N1 (stereo not drawn),0,0
COc1cccc(NC2=CC(=O)CC(c3ccccc3)C2)c1 (stereo not drawn),0,0
Cc1nc2c(NC(=O)Nc3ccccc3C(F)(F)F)cccn2n1,0,0
COc1ccc(CCNC(=O)NC2CCCC(OC(=O)Nc3ccccc3)C2)cc1 (stereo not drawn),0,0
O=[N+]([O-])c1ccc(/C=N/n2cnnc2)s1,0,-
O=c1c2c(ncn2Cc2ccccc2)n(-c2ccccc2)c(=O)n1C1CC1,0,0
CC(C)(C)c1ccc(OCNC(=O)c2ncn[nH]2)cc1,73,0
Cc1cccc(C2CCCN2C(=O)Nc2ccc3c(c2)OCCO3)c1 (stereo not drawn),0,0
Cn1c(C2CCN(S(=O)(=O)c3ccccc3)C2)nc2cccnc21 (stereo not drawn),0,0
CC1CCN(S(=O)(=O)c2ccc(C(=O)Nc3nc(-c4ccccn4)cs3)cc2)CC1,98.0,0
O=C(Nc1ccc(OC(F)(F)F)cc1)OCCSCC1COc2ccccc2O1 (stereo not drawn),-,0
Nc1ccnc(=O)[nH]1,-,105.3
COc1ccc(N=C2C(=O)Nc3cc(Br)c(C)cc32)cc1,66.0,0
O=[N+]([O-])c1ccc(Sc2ccsc2)c([N+](=O)[O-])c1,69,-
O=C(Nc1nc2ccc([N+](=O)[O-])cc2s1)c1ccccc1Br,0,0
CCn1cc(C(=O)NN)c(=O)c2cc(Br)ccc21,0,0
SMILES,mHTT CaM bind,Pf apPOL block
COc1ccc(-c2csc(Nc3cc(C)ccn3)n2)cc1,0,0
Cc1ccc2[nH]c3c(c2c1)CC(NC(=O)CC1C=CCC1)CC3 (stereo not drawn),97,0
Nc1nonc1/C(=N\O)N1CCN(c2ccc(Cl)cc2[N+](=O)[O-])CC1,+,0
COc1ccc(NC(=O)CN(c2ccc(Cl)cc2)S(=O)(=O)c2ccccc2)cc1OC,76,0
COc1ccccc1C(=O)N1CCC(CCOc2ccccc2F)CC1,52.3,0
O=C(c1cccc(Cl)c1)N1N=C(c2ccc(Cl)cc2)CC1(O)C(F)(F)F (stereo not drawn),0,0
Cn1ccnc1SCc1cc(=O)c(OC(=O)CC2CCCCC2)co1,0,0
COc1ccccc1C(CCN(Cc1ccccc1)C(C)=O)c1ccc2c(c1)OCO2 (stereo not drawn),99,0
Cc1ccc2nc(/C(C#N)=C/c3cn[nH]c3-c3ccccc3)[nH]c2c1,0,0
C=CCc1c(C)nc2nc(SCC(=O)Nc3ccc(C)c(C)c3)nn2c1C,53.0,0
O=C(c1nn2c(c1Cl)NC(c1ccccc1)CC2C(F)(F)F)N1CCc2ccccc2C1 (stereo not drawn),72,0
CCn1cc(CN2CCC(C(=O)NCc3ccc(OC)cc3)CC2)c2cc(OC)ccc21,0,0
O=C(Nc1cccc(F)c1)c1cc(S(=O)(=O)NCc2ccccc2Cl)ccc1F,0,0
Cc1cc(C)n2nc(SC(C)C(=O)NCc3ccccc3)nc2n1 (stereo not drawn),0,0
COc1ccc(OC(C)C(=O)Nc2ccc([N+](=O)[O-])cc2OC)cc1 (stereo not drawn),0,0
Cc1cccc(N2CC(C(=O)NCCc3cccs3)CC2=O)c1 (stereo not drawn),0,0
CN(C)c1cccc(C(=O)N2CCC(CCOc3ccc(F)cc3)CC2)c1,93.4,0
CCCCCCN1C[C@H](n2cc(COC(=O)c3ccccc3)nn2)[C@@H](O)C[C@@H]1c1ccc(Cl)cc1,0,0
COc1cc(S(=O)(=O)N2CCN(c3ccc(F)cc3)CC2)c(OC)cc1Br,0,0
Cn1c(C2CCN(C(=O)Nc3ccccc3Br)CC2)cc(=O)n2nccc12,0,0
Cc1ccc(C(c2ccc(C)o2)c2ccccc2Br)o1,0,0
O=C(NCCCn1ccnc1)c1nc(Cn2cc(Cl)cn2)no1,0,-
Cc1cccc(NC(=O)N2CCCC(CCC(=O)NCc3ccco3)C2)c1 (stereo not drawn),0,0
Cc1ccc([N+](=O)[O-])cc1N=Cc1cc2c(cc1[N+](=O)[O-])OCO2,0,0
O=C(NCC(O)C1CCCCC1)c1ccc2nsnc2c1 (stereo not drawn),0,0
SMILES,mHTT CaM bind,Pf apPOL block
Cc1c(C)n(CC(O)CN2CCN(Cc3ccccc3)CC2)c2ccccc12 (stereo not drawn),0,0
COCC(=O)N1CCCC2(C1)Nc1ccccc1NC2=NC1CCCC1 (stereo not drawn),0,0
Cc1ccc2c(c1)-c1c(ssc1=S)C(C)(C)N2,52,-
O=c1c(C=NCc2cccs2)c(C(F)(F)F)[nH]n1-c1nc2ccccc2s1,0,0
COc1cc(/C=C2/C(=O)N(c3ccccc3)N=C2C)c([N+](=O)[O-])cc1OC,0,0
CCCCCCN1C[C@H](n2cc(COC(=O)c3ccccc3)nn2)[C@@H](O)C[C@@H]1c1ccc(OC)cc1,55.5,0
Cc1ccnc(Nc2nc(-c3sc(N)nc3C)cs2)c1,65.5,0
O=C(O)c1ccc(Oc2ccc3c(c2)C(=O)N(c2cccc([N+](=O)[O-])c2)C3=O)cc1,0,0
CCCC(=O)NC(c1cccs1)c1ccc2cccnc2c1O (stereo not drawn),100,0
CN(CC(=O)NCc1cccs1)c1nc2ccccc2s1,0,0
c1ccc(-n2cnnc2C2CCCN(Cc3ccccn3)C2)cc1 (stereo not drawn),87.1,0
COc1ccc(N2CCN(C(=O)c3ccnc(-c4cccs4)c3)CC2)cc1,50.0,0
c1ccc(CN2CCCC(c3n[nH]c(C4CC4)n3)C2)nc1 (stereo not drawn),95.3,0
O=C1NC(=Nc2ccccc2Cl)S/C1=C/c1cccc([N+](=O)[O-])c1,88,0
CC1(C)Cc2c(sc3nc(Nc4ccccc4)n(N)c(=O)c23)CO1,53.4,0
CCOC(=O)N1CCc2c(sc(NC(=O)c3nc4ccccc4s3)c2C(=O)OC)C1,0,0
O=C(NCc1ccccn1)C1CN(C(=O)c2ccccc2)CC1c1cccc(F)c1 (stereo not drawn),0,0
CC(C)(C)C(=O)Nc1ccc(C23CC4CC(CC(Cl)(C4)C2)C3)cc1,0,0
COc1ccc(OC)c(CNC(=O)c2ccc(Oc3nccnc3N3CCCCC3)cc2)c1,0,0
Cc1ccc(CNC(=O)CCCn2c(=O)c3sccc3n(Cc3ccccc3F)c2=O)cc1,0,0
CC(=O)c1ccc(NS(=O)(=O)c2cccc(C(=O)Nc3cccc(C(=O)O)c3)c2)cc1,0,0
CCNS(=O)(=O)c1cccc2c1C(=O)c1ccccc1C2=O,0,0
O=[N+]([O-])c1ccn(-c2nc(-c3ccco3)cc(C(F)(F)F)n2)n1,0,0
COc1ccc(/C=C2/C(=O)N(c3ccc(Cl)c(Cl)c3)N=C2C)cc1Br,0,0
COc1ccccc1CNC(=O)c1ccc(CN(c2ccc(C)c(C)c2)S(C)(=O)=O)cc1,0,0
